# From PubChem BioAssay
# mIDH1 inhibitor: human IDH1 R132H inhibition. O75874. IDH1-R132H enzyme, NADPH consumption, diaphorase/resazurin fluorescence. Potency, µM (titrated, usually from 76.6 µM), actives largely listed as inhibitors. 390,000 tested, 0.093% active. AID 602179; note: nearly all actives have a fitted effect of over 65% in size
# Target sequence (O75874 whole entry R132H, stated change not applied): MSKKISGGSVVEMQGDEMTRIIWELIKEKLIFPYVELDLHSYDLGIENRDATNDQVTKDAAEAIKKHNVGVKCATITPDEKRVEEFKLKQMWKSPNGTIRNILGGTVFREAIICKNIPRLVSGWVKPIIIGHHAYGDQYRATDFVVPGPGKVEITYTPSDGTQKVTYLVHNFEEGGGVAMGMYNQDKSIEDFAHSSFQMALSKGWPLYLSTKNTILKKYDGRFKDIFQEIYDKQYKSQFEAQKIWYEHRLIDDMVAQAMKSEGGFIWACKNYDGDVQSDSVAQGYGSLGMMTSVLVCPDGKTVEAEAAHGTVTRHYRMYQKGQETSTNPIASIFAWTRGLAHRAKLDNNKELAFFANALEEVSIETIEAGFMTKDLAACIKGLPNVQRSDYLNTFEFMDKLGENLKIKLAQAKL
#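 IDH1-R132H (0.5 ug/mL) preincubated 30 min with compound, then NADPH (0.016 mM) and alpha-KG (2 mM) added; 80 min at RT, pH 7.5. Remaining NADPH coupled via diaphorase/resazurin to fluorescence (540/590 nm); concentration-response curves normalized to no-enzyme control.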
# RGS4 inh: blocks human RGS4-accelerated GTP hydrolysis. 390,000 tested, 0.039% active. Transcreener GDP fluorescence polarization, RGS4-accelerated GTP hydrolysis. P49798. Potency, µM (titrated, usually from 114 µM), usual class: inhibitors; note: nearly all actives have a fitted effect of over 75% in size
#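 MLSMR compounds (23 nl, pin-transferred) preincubated 10 min at room temperature with a 500nM (2x) first reagent, then RGS4 at 900nM (2x) plus Transcreener GDP mix added; fluorescence polarization (620/688 nm) read before and after 90 min at 30 °C.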
# Eya2 inh: Eya2 (human) phosphatase inhibition. Potency, µM (highest dose often 76.9 µM), actives largely listed as inhibitors. AID 488837. recombinant Eya2, OMFP fluorescence dephosphorylation (OMFP is methylfluorescein phosphate). O00167. 330,000 tested, 0.006% active
#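 Eya2 protein (added as 0.2 uM solution) was preincubated with compound for 10 min at ambient temperature in 50 mM HEPES pH 7.5, 50 mM NaCl, 5 uM MgCl2, 0.05% BSA, 1 mM DTT. OMFP (added at 50 uM) then reacted 10 min; fluorescence read at 485/525 nm.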
# TrxR1 substrate: rat thioredoxin reductase 1 substrate activity; O89049; AID 588456; 390,000 tested, 0.01% active; Potency, µM (series often up to 114 µM); purified TrxR1 substrate turnover, NADPH consumption readout; note: nearly all actives have a fitted effect of over 50% in size
#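 Rat TrxR1, dispensed at 90 nM, was prereduced with 400 uM NADPH (final) for 5 min at ~22 deg C, then incubated with compound 15 min before 400 uM selenite. A first-read NADPH fluorescence drop versus no-compound background flagged substrates.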
# TrxR1 inh: inhibitors of rat thioredoxin reductase 1 | 390,000 tested, 1% active | AID 588453 | recombinant rTrxR1, NADPH fluorescence consumption, selenite substrate | Potency, µM (titrated, usually from 114 µM), hits mostly inhibitors | O89049; note: nearly all actives have a fitted effect of over 65% in size
#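 Rat TrxR1 (90 nM in the dispensed reagent) was pre-reduced with 400 uM NADPH for 5 min at room temperature, then incubated with compound for 15 min. After 400 uM selenite was added, NADPH fluorescence (Ex 340/Em 450 nm) was followed for 8 min.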
# Resorufin autofl: counter-screen for mutant IDH1 inhibitors: fluorescence interference; shares compounds with mIDH1 inhibitor; Resorufin detection reagent fluorescence interference, cell-free; inhibition of signal, % at 51.2 µM; 750 tested, under 10 active
# IDH1 WT: selectivity of mutant IDH1 inhibitors: human wild-type IDH1; Potency, µM (doses to about 115 µM), most hits filed as inhibitors; shares compounds with mIDH1 inhibitor; WT IDH1 enzyme, NADPH diaphorase/resazurin fluorescence; 750 tested, 9% active; note: nearly all actives have a fitted effect of over 55% in size
# Target sequence (O75874 whole entry, looked up): as the sequence (O75874 whole entry R132H, stated change not applied) above, with H132R counted along it
# mIDH1 confirm: inhibits human mutant IDH1 enzyme in cherrypick confirmation; IDH1 R132H enzyme, NADPH diaphorase/resazurin fluorescence; 750 tested, 83% active; shares compounds with mIDH1 inhibitor; Potency, µM (doses to about 76.6 µM), actives largely listed as inhibitors; note: nearly all actives have a fitted effect of over 50% in size
# A number is an active result; n = inactive; u = inconclusive; x = no result shown; [ ] = dose if it differs, or a comment. An excerpt weighted towards active compounds, which were near 1.1% of everything screened. Calls come from the whole dose curve; as a rule, active = well fitted curve in the direction sought with a large enough effect; inconclusive = small, poorly fitted or top-dose-only effect, or another doubt; inactive = no such curve, though single readings can be large; an effect the other way counts as inactive or inconclusive.
SMILES,mIDH1 inhibitor,RGS4 inh,Eya2 inh,TrxR1 substrate,TrxR1 inh,Resorufin autofl,IDH1 WT,mIDH1 confirm
COC(=O)c1cc(NC(=O)c2c(-c3ccccc3)noc2C)ccc1N1CCOCC1,n,n,n,n,n,x,x,x
CCOc1ccccc1NC(=O)Nc1nnc(N2CCCC(C)C2)s1 (stereo unspecified),n,n,x,n,n,x,x,x
CCN1C(=O)[C@H]2[C@@H](c3ccc(-c4ccc(OC)cc4)c(OC)c3)N3CCCC[C@@]3(C(=O)OC)[C@H]2C1=O,u,n,n,n,n,n,n,12.6µM
C/C(=N/NC(=O)c1ccc2nc[nH]c2c1)c1cccs1,n,n,n,n,n,x,x,x
COC(=O)[C@@]12CCCCN1[C@H](c1ccc(-c3ccc4c(c3)OCO4)c(OC)c1)[C@@H]1C(=O)N(C)C(=O)[C@@H]12,u,n,n,n,n,n,n,11.2µM
CCOc1ccccc1NC(=O)CSc1nnc(C2CC2)n1CC,n,n,n,n,n,x,x,x
COC(=O)c1c(NC(=O)c2ccccc2)sc(Cc2ccccc2)c1C,n,n,n,n,n,x,x,x
CC(=O)N1c2ccc(Cl)cc2C2C=CCC2C1c1cccc2ccccc12 (stereo unspecified),14.7µM,n,u,n[11.4 µM],n,n,39.8µM,6.31µM
O=C(c1ccc(Cl)cc1)c1c[nH]c(C(=O)C(Cl)(Cl)Cl)c1,u,n,n,n,n,n,n,25µM
CCc1ccc(NC(=O)CN2C(=O)C3CCCN3c3ccc(S(=O)(=O)N(CC)CC)cc32)cc1 (stereo unspecified),45µM,n,x,n,n,n,n,28µM
COc1cc(C2C3CN(C)CC=C3C(C#N)=C(N)C2(C#N)C#N)ccc1OC(C)C (stereo unspecified),u,n,n,n,u,n,n,n
CCCCNC(=O)COC(=O)C1CCN(S(=O)(=O)c2ccc3c(c2)OCCO3)CC1,n,n,n,n,n,x,x,x
Cc1ccc(S(=O)(=O)N2CCC[C@H]2C(=O)OCC(=O)N2c3ccccc3NC(=O)C2(C)C)cc1,n,n,x,n,n,x,x,x
CCN(CCO)c1ncnc2c1sc1nc(C(C)C)c3c(c12)CC(C)(C)OC3,u,n,n,n,n,n,7.08µM,6.31µM
CCc1ccc(C2c3c(-c4ccccc4O)n[nH]c3C(=O)N2Cc2ccncc2)cc1 (stereo unspecified),35.5µM,n,x,n,n,n,n,28.2µM
C#CCOCCOCCOCCNc1nc(N2CCN(C(=O)CCCCCCCCCCNC(=O)Cn3cc(CCCCCN)nn3)CC2)nc(N2CCN(C(=O)CCCCCCCCCCNC(=O)[C@@H](CCC(=O)O)n3cc(CCCCCN)nn3)CC2)n1,n,u,n,n,n,x,x,x
Cc1ccc(C(=O)NC(=S)Nc2ccc(N3CCOCC3)cc2)cc1C,n,u,n,n,u,x,x,x
COc1ccccc1-n1c(SCC(=O)N(C)C)nnc1-c1ccco1,n,n,x,n,n,x,x,x
Nc1c(C(=O)N2CCOCC2)oc2ccccc12,n,n,n,n,n,x,x,x
O=C(NC1CCCCC1)C(c1ccc(F)cc1)N(C(=O)c1cccs1)c1ccc2c(c1)OCO2 (stereo unspecified),u,n,n,n,n,n,n,7.94µM
O=c1c2ccccc2nc(/C=C/c2cccnc2)n1CCc1ccccc1,52µM,n,n,n,n,n,n,45µM
CN/C=C1\C(=O)C(C)(C)Oc2ccc3ccc(=O)oc3c21,n,n,n,n,n,x,x,x
O=C(N/N=C/c1ccncc1)c1ccccc1[N+](=O)[O-],n,n,n,n,n,x,x,x
CCOc1ccc(CN2CCNC(=O)C2CC(=O)NCc2cc(C)n(C)n2)cc1 (stereo unspecified),n,n,n,n,u,x,x,x
